# An excerpt weighted towards active compounds, which were near 12% of everything screened.
# BAZ2B block = BAZ2B (human) inhibition | 360,000 compounds, 4.4% hits | Q9UIF8 | AlphaScreen BAZ2B-H3K14Ac peptide displacement | Potency, µM (highest dose often 114 µM), inactives show at the highest dose activity change, negative = inhibition, actives largely listed as inhibitors; further: on the % scale 0 is the no-effect control and ±100 the full control effect; nearly all actives have a fitted effect of over 60% in size
#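 AlphaScreen displacement of biotin-H3(5-23)K14Ac peptide (50 nM final) from BAZ2B (50 nM final) in PBS pH 7.4, 0.01% Tween-20; complex preformed 30 min RT, then compounds (top 110 uM) 30 min RT, beads 20 min dark.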
# HP1b chromo inh = inhibitors of HP1-beta chromodomain binding to methylated histone tails | AlphaScreen HP1-beta / biotin-H3K9me3 peptide binding | P83916 | Potency, µM (titrated, usually from 114 µM), inactives show at the highest dose activity change, negative = inhibition, actives largely listed as inhibitors | 390,000 compounds, 0.56% hits | AID 540317; further: nearly all actives have a fitted effect of over 70% in size
#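 Compound inhibition of the preformed complex between 50 nM HP1-beta and 50 nM biotinylated H3K9me3 peptide was read by AlphaScreen. Buffer was PBS pH 7.4 with 0.01% Tween-20. Incubations ran 30 min at room temperature, with 10 ug/mL donor/acceptor beads.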
# PLK1 PBD block = blocks phosphopeptide binding to human PLK1 polo-box domain | Plk1 PBD binding of FITC phosphopeptide, fluorescence polarization | Potency, µM, for inactives: max response, negative = inhibition, actives largely listed as inhibitors | 360,000 compounds, 2.8% hits | AID 720504; further: series mostly up to about 57 µM; on the % scale 0 is the no-effect control and ±100 the full control effect; nearly all actives have a fitted effect of over 65% in size
# G9a inh = inhibitors of human histone lysine methyltransferase G9a; 350,000 compounds, 8.8% hits; AID 504332; G9a H3K9 monomethylation, AlphaScreen, 2 h; Potency, µM (doses to about 102 µM), without a hit: top-dose activity, negative = inhibition, usual class: inhibitors; further: on the % scale 0 is the no-effect control and ±100 the full control effect; nearly all actives have a fitted effect of over 75% in size
#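 Using a bead-based AlphaScreen, monomethylated H3K9 product from 2 h room-temperature reactions (G9a 20 nM, peptide 500 nM, SAM 20 uM) was detected with 0.5 ug/mL rabbit anti-H3K9me1 antibody.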
# JMJD2A Tudor inh = inhibitors of human JMJD2A Tudor domain; O75164; AlphaScreen JMJD2A-Tudor / H3K4me3 peptide binding; Potency, µM (highest dose often 114 µM), without a hit: at the top dose activity change, negative = inhibition, most hits filed as inhibitors; 390,000 compounds, 4.4% hits; AID 504339; further: on the % scale 0 is the no-effect control and ±100 the full control effect; nearly all actives have a fitted effect of over 50% in size
# Sfp inh = Sfp phosphopantetheinyl transferase inhibition; Q9F4F7; Biochemical Sfp PPTase activity, qHTS; Potency, µM, without a hit: largest response in the series, negative = inhibition, most hits filed as inhibitors; 310,000 compounds, 3.5% hits;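 further: the enzyme is Sfp with the accession as filed and its product quenches rhodamine fluorescence; 0% = enzyme reaction without inhibitor and -100% = no enzyme wells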
#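 Fluorescence-quenching assay: 15 nM Sfp-PPTase preincubated 15 min at room temperature with compound, then 5 uM rhodamine-CoA and 12.5 uM BHQ-2-labelled YbbR peptide added. Fluorescence (ex 525/em 598 nm) read at start and after 30 min; difference gives rate.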
# * hit, by the source's call; ? = inconclusive; · = no result given; [ ] = dose if it differs, or a comment. The call rests on the fitted dose curve; in most records, active means well fitted curve in the direction sought with a large enough effect; inconclusive means small, poorly fitted or top-dose-only effect, or another doubt; inactive means no such curve, though single readings can be large; an effect the other way counts as inactive or inconclusive. Potency means the concentration at half of the fitted maximal effect.
SMILES,BAZ2B block,HP1b chromo inh,PLK1 PBD block,G9a inh,JMJD2A Tudor inh,Sfp inh
Cc1cc(C)c(NS(=O)(=O)c2ccc(-c3cnc(C4CC4)o3)cc2)c(C)c1,?,-1%,·,?,-33%,·
N#Cc1ccc(C(=O)NC2=NCCS2)cc1,?,23%,-5%,40µM*,-6%,16%
Nc1n[nH]c(C2CC2)c1N=Nc1ccc(Cl)c(Cl)c1,15%,?,-2%,36%[59 µM],?,-8%
Cc1ccc(C(=O)Oc2oc(-c3ccccc3)nc2C=Nc2ccc(N(C)C)cc2)cc1,46%,37%,72%,61%[59 µM],-15%,?
O=C(N/C(=C/C=C/c1ccccc1)C(=O)N1CCCCC1)c1ccc([N+](=O)[O-])cc1,-35%,1%,-2%,50µM*,?,-14%
Cc1csc(C(C#N)C(=O)c2ccncc2)n1 (stereo not given),-38%,14%,-11%,50µM*,-17%,-10%
CN(C(=O)COC(=O)C1CCN(S(=O)(=O)c2ccc3c(c2)OCCO3)CC1)C1CCS(=O)(=O)C1 (stereo not given),8%,29%,1%,-10%[2.33 µM],-12%,·
CC(=O)N1CCN(C(=S)c2ccc(N(C)C)cc2)CC1,-22%,?,21µM*,7.1µM*,-20%,35µM*
Cc1cnc(NC(=O)CCCc2nc3ccccc3s2)s1,-9%,8%,?,35µM*,-7%,40µM*
Cc1cc(C)n(-c2ccc(C(=O)Nc3cc(S(=O)(=O)N(C)C)ccc3Cl)cc2)n1,5%,30%,-6%,79µM*,?,15%
CCSc1nnc(NC(=O)CSc2nnc(CNC(=O)c3ccc(OC)cc3)o2)s1,7%,31%,-13%,-17%[59 µM],-1%,-20%
C=C[C@@]1(C)CC[C@H]2C(=CC[C@@H]3[C@]2(C)CCC[C@@]3(C)C(=O)O)C1,·,·,·,·,·,11%
COc1ccc(N2CCN(C(=O)Nc3cccc(C(F)(F)F)c3)CC2)cc1,?,-11%,-9%,13µM*,?,7%
c1ccc(Cn2c(SCc3nc4ccccc4s3)nnc2-c2ccco2)cc1,?,?,21µM*,7.1µM*,32µM*,20µM*
CCOc1ccccc1C1C(C(=O)N2CCCCC2)=C(C)Nc2nc3ccccc3n21 (stereo not given),-2%,36%,·,-32%[59 µM],-15%,·
COc1ccc(NC(=O)C2Cc3c(-c4cccc(C(C)=O)c4)ccnc3O2)cc1 (stereo not given),·,·,-7%,·,·,·
CCCCc1ccc(NC(=O)CSc2nc(=O)n(CCN(CC)CC)c3c2CCC3)cc1,-1%,8%,-10%,50µM*,-34%,·
Nc1ccc(C(=O)N/N=C/c2ccc(N3CCOCC3)s2)cc1,·,19%,-9%,·,-24%,·
Cc1ccc(-c2nc(N)sc2CC(=O)OCC(=O)NC2CCCC(C)C2C)cc1 (stereo not given),-9%,-14%,-9%,?,-25%,-5%
CN1CCN(C2CC(=O)N(c3ccc4c(c3)OCCO4)C2=O)CC1 (stereo not given),?,45%,4%,45µM*,?,-1%
C/C(=N/NS(=O)(=O)c1cccc([N+](=O)[O-])c1)c1c[nH]c2ccccc12,50µM*,5%,-21%,25µM*,-24%,-26%
Cc1c(OCC(=O)N2CCC(C(=O)NCCCC(=O)O)CC2)ccc2c1oc(=O)c1ccccc12,-13%,41%,7%,?,13%,17%
O=C(NCC1(O)CCCCC1)C1CCC(=O)N(Cc2cccc(C(F)(F)F)c2)C1 (stereo not given),0%,9%,-4%,·,-8%,-4%
OC(CN1CCN(c2ccccc2Cl)CC1)c1ccccc1 (stereo not given),0%,4%,-12%,11%,-14%,8%
CN(Cc1ccccc1)C(=O)c1[nH]cnc1C(=O)Nc1nccs1,25µM*,11%,?,6%[0.501 µM],56µM*,·
SMILES,BAZ2B block,HP1b chromo inh,PLK1 PBD block,G9a inh,JMJD2A Tudor inh,Sfp inh
CCn1c(SCC(=O)c2ccc(CNC(C)=O)o2)nnc1-c1cccs1,-29%,22%,-28%,18µM*,?,50µM*
COc1cc(C2C(C(=O)c3ccc(C)o3)=C(O)C(=O)N2CCN2CCOCC2)ccc1OCCC(C)C (stereo not given),-28%,16%,-7%,32µM*,?,-7%
CC1(C)CC(=O)C=C(Nc2ccc(F)cc2)C1,-8%,25%,-5%,19%[12.7 µM],1%,-4%
Clc1ccc(-c2nc3nc4ccccc4nc3n2Cc2ccco2)cc1,-24%,67%,-16%,-40%[59 µM],-14%,7.1µM*
Cc1cc(C)c(NC(=O)c2sc3nc4c(cc3c2N)C(=O)CC(C)(C)C4)c(C)c1,?,16%,1%,45µM*,-34%,-14%
O=C(N/N=C/c1ccccn1)c1sc2ccccc2c1Cl,40µM*,91%,-13%,·,?,-10%
Cc1ccc2cc(CN(CCN3CCOCC3)Cc3nnnn3Cc3ccco3)c(=O)[nH]c2c1C,7%,38%,-6%,56µM*,-7%,-25%
Oc1ccc2ccccc2c1-c1sc(Nc2ccccc2)n[n+]1-c1ccc(F)cc1,?,21%,-20%,40µM*,?,10%
COc1ccc(N=CC2=C(O)c3ccccc3C2=O)c(OC)c1,?,-17%,-6%,?,-25%,9%
O=C(O)c1ccc2c(c1)C(=O)N(CCc1ccc(O)cc1)C2=O,0%,·,·,9%[12.7 µM],-2%,18%
Clc1cccc(N/N=C/c2ccc(N3CCOCC3)s2)c1,50µM*,21%,-9%,1.1µM*,-14%,?
CCOc1ccc(N2CC(C(=O)Nc3cccc(S(=O)(=O)N4CCCCC4)c3)CC2=O)cc1 (stereo not given),-9%,12%,-9%,-30%,-21%,7%
Cc1c(C(=O)N(C)C)c2ccc(Cl)cc2n1O,4%,13%,-23%,3.2µM*,-9%,7%
CC(=O)Nc1nc(=S)ss1,1%,-41%,24µM*,?,-34%,16µM*
COc1cc(Br)c(CC2c3cc(OC)c(OC)cc3CCN2C)cc1OC (stereo not given),·,5%,-12%,·,-12%,4%
Cc1ccc(S(=O)(=O)/C(C#N)=C/c2c(N3CCN(C)CC3)nc3c(C)cccn3c2=O)cc1,?,-12%,-6%,45µM*,?,-9%
Cc1ccccc1N1CCN(C(=S)c2ccc([N+](=O)[O-])cc2)CC1,?,?,17µM*,13µM*,?,?
COc1ccc(C(=O)/C=C/C(=O)N(CC(=O)NC2CCCCC2)Cc2ccccc2)c(O)c1,?,33%,5.3µM*,·,-17%,1.8µM*
Cc1ccc(NC(=O)N2CCN(c3nnc(C)c4c(C)n(-c5ccccc5)nc34)CC2)cc1Cl,-13%,5%,·,-1%[59 µM],-11%,·
